Assay outcomes (PubChem BioAssay)
Mcl1 Bid PPI – disrupts binding of human Mcl-1 to Bid peptide; inhibition, % at 21.7 µM; 220,000 tested, 0.97% active; Q07820; AID 1021; TR-FRET Mcl-1/Bid-Dy647 peptide binding, 1536-well;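 active = compounds that cut the binding signal by more than half at the single screening dose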;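 also: His-tagged Mcl-1 with europium anti-His antibody binding Bid BH3 peptide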
MCL1-BIM inh – disrupts human MCL1 binding to BIM-BH3 peptide; Q07820; GST-MCL1 / FITC-Bim-BH3 fluorescence polarization; inhibition, % at 10.9 µM; 320,000 tested, 0.68% active;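 active = inhibition above the mean inhibition of all tested compounds plus 3 SD, set per campaign, cut at about 40% in these data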;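 also: higher means more loss of mP so more displacement of Bim peptide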
Mcl1 Noxa PPI – disrupts binding of human Mcl-1 to Noxa peptide; TR-FRET Mcl-1/Noxa peptide binding, 2 h; Q07820; inhibition, % at 21.7 µM; AID 1022; 220,000 tested, 1.5% active;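 active = compounds that cut the protein-peptide binding signal by more than 50% relative to plate controls in a single-dose test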;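 also: His-tagged Mcl-1 with rhodamine Noxa BH3 peptide and terbium anti-His antibody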
Mcl-1 Bim block – human Bim-Mcl-1 interaction inhibition; Q07820; Bead-based flow cytometry, Bim peptide-Mcl-1 binding; inhibition, % at 10 µM; 190,000 tested, 0.1% active; in the data active = inhibition above about 40%
Bcl-xL conf – counter-screen for MCL1 inhibitors: confirmation of human Bcl-xL inhibitors; shares compounds with MCL1-BIM inh; GST-Bcl-xL / FITC-Bim BH3 peptide FP binding; inhibition, % at 10.9 µM; 1,700 tested, 54% active;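 active = inhibition above a cutoff equal to the mean inhibition of all tested compounds plus 3 SD, cut at about 30% in these data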
Target sequence (Q07817 whole entry, looked up): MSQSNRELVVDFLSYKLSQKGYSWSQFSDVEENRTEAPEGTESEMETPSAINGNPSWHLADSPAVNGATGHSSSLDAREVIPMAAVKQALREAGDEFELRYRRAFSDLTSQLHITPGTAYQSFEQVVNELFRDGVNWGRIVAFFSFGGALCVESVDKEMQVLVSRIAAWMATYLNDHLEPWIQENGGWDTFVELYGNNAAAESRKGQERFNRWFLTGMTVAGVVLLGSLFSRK
MCL1 BIM confirm – confirmation of human MCL1 and BIM-BH3 interaction inhibitors | shares compounds with MCL1-BIM inh | GST-MCL1 / FITC-Bim-BH3 fluorescence polarization | inhibition, % at 10.9 µM | 1,700 tested, 61% active;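 active = inhibition above the average of all tested compounds plus 3 SD, cut at about 40% in these data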
Each line names hits and unclear results; the compound was inactive in the other large screens (follow-up assays come after a bar, where shown). Sampled rows, rich in hits. Any-hit rate of the full collection: about 2%.

Cc1c(NC=C(C#N)C#N)c(=O)n(-c2ccccc2)n1C	MCL1-BIM inh 74.9 | Bcl-xL conf inactive | MCL1 BIM confirm inactive
COc1cccc(C(=O)N[C@@H](C)C(=O)N2CCC3(CC2)NCCc2[nH]cnc23)c1	none (no result: Mcl1 Bid PPI, Mcl1 Noxa PPI, Mcl-1 Bim block)
Cc1c(NCc2cc(Cl)cc(Cl)c2O)c(=O)n(-c2ccccc2)n1C	none
COc1cccc(C(C2C(=O)CC(C)(C)CC2=O)C2C(=O)CC(C)(C)CC2=O)c1	none (no result: Mcl1 Bid PPI, Mcl1 Noxa PPI, Mcl-1 Bim block)
COc1ccc(C2(c3ccc(OC)cc3)NC(=O)N(CC(=O)Nc3ccc(OC)c(OC)c3)C2=O)cc1	none (no result: Mcl1 Bid PPI, Mcl1 Noxa PPI, Mcl-1 Bim block)
CN(C)Cc1c(O)ccc2c1O/C(=C\C=C\c1ccccc1)C2=O	MCL1-BIM inh 76.4 (no result: Mcl-1 Bim block) | Bcl-xL conf 84.6 | MCL1 BIM confirm 91.3
O=C(Oc1ccc2c(c1)O/C(=C\c1ccncc1)C2=O)c1ccccc1	MCL1-BIM inh 93.1 | Bcl-xL conf inactive | MCL1 BIM confirm 54.2
Cc1c(NCc2nc3ccccc3[nH]2)c(=O)n(-c2ccccc2)n1C	MCL1-BIM inh 54.6 | Bcl-xL conf 41.2 | MCL1 BIM confirm 55.0
COC(=O)c1cc(S(=O)(=O)N2CCN(c3cccc(Cl)c3)CC2)c[nH]1	none (no result: Mcl1 Bid PPI, Mcl1 Noxa PPI, Mcl-1 Bim block)
COc1cccc(C(=O)Nc2ccncc2)c1	MCL1-BIM inh 45.1 | Bcl-xL conf inactive | MCL1 BIM confirm inactive
CCC(=O)OCCNc1cc(Sc2nc3ccccc3s2)c2nonc2c1[N+](=O)[O-]	MCL1-BIM inh 59.7, Mcl1 Noxa PPI 58.1 | Bcl-xL conf 56.4 | MCL1 BIM confirm 71.8
COC(=O)c1cc(Br)ccc1NC(=O)Nc1ccc(C)cc1	none (no result: Mcl1 Bid PPI, Mcl1 Noxa PPI, Mcl-1 Bim block)
NC(=S)N/N=C/c1ncc(C(F)(F)F)cc1Cl	MCL1-BIM inh 153.0 (no result: Mcl-1 Bim block) | Bcl-xL conf 95.0 | MCL1 BIM confirm 113.3
CCCOP(=O)(c1ccc(N(C)C)cc1)C(O)c1ccc(N(C)C)cc1 (stereo unspecified)	none (no result: Mcl1 Bid PPI, Mcl1 Noxa PPI, Mcl-1 Bim block)
CCCC(=O)OCCNc1cc(SCc2ccco2)c2nonc2c1[N+](=O)[O-]	MCL1-BIM inh 42.8 | Bcl-xL conf inactive | MCL1 BIM confirm inactive
CCN(CC)CCN1C(=O)c2cccc3cc(N)cc(c23)C1=O	MCL1-BIM inh 157.7 (no result: Mcl-1 Bim block) | Bcl-xL conf 128.1 | MCL1 BIM confirm 166.2
Nc1cc2c3c(cccc3c1)C(=O)N(CCN1CCCC1)C2=O	MCL1-BIM inh 144.8 (no result: Mcl-1 Bim block) | Bcl-xL conf 98.7 | MCL1 BIM confirm 131.7
O=C1Nc2ccccc2SC(c2ccccc2)C1O (stereo unspecified)	Mcl1 Bid PPI 62.7, MCL1-BIM inh 62.8, Mcl1 Noxa PPI 104.1 | Bcl-xL conf inactive | MCL1 BIM confirm 91.4
Cc1ccc(NC(=O)CSc2nnc(-c3ccoc3C)n2CCCN(C)C)cc1Cl	none (no result: Mcl1 Bid PPI, Mcl1 Noxa PPI, Mcl-1 Bim block)
CCOc1ccc(OCCC(=O)OCC(=O)N2CCN(S(=O)(=O)c3ccc(Cl)cc3)CC2)cc1	none (no result: Mcl1 Bid PPI, Mcl1 Noxa PPI, Mcl-1 Bim block)
CCN1CCN(Cc2c(O)ccc3c2O/C(=C\c2ccccc2)C3=O)CC1	MCL1-BIM inh 54.9 | Bcl-xL conf 59.0 | MCL1 BIM confirm 61.9
Oc1ccccc1Nc1nc(NCC2CCCO2)c2ccccc2n1 (stereo unspecified)	none
COc1cccc(C(=O)Nc2ccc3c(c2)C(=O)c2ccccc2C3=O)c1	Mcl1 Bid PPI 73.5, MCL1-BIM inh 77.1, Mcl1 Noxa PPI 75.4 | Bcl-xL conf inactive | MCL1 BIM confirm inactive
CCC(CC)c1nnc(NC(=O)COc2ccc3c(C)cc(=O)oc3c2)s1	none
CC1CCCN(Cc2c(O)ccc3c2O/C(=C\c2ccco2)C3=O)C1 (stereo unspecified)	MCL1-BIM inh 151.7, Mcl1 Noxa PPI 58.1 | Bcl-xL conf 119.4 | MCL1 BIM confirm 133.1
Cc1ccccc1C1C(C#N)=C2N=C(N)c3c(sc4c3CCCCC4)N2C2=C1C(=O)CC(C)(C)C2 (stereo unspecified)	MCL1-BIM inh 53.7 | Bcl-xL conf 38.8 | MCL1 BIM confirm 51.0
O=[N+]([O-])c1cccc(C(=S)N2CCN(c3ccc(F)cc3)CC2)c1	MCL1-BIM inh 50.6 | Bcl-xL conf inactive | MCL1 BIM confirm inactive
O=C(CCCCCNC(=O)c1ccccc1Br)N=Nc1c(O)[nH]c2ccccc12	none
CC(N=Cc1cccc(O)c1O)c1ccccc1 (stereo unspecified)	MCL1-BIM inh 66.1, Mcl1 Noxa PPI 51.8 | Bcl-xL conf 32.4 | MCL1 BIM confirm 71.3
Cc1ccc(-c2nc3ccc(Cl)cc3c(=O)n2O)cc1	none (no result: Mcl1 Bid PPI, Mcl1 Noxa PPI, Mcl-1 Bim block)
O=C1S/C(=C\C=C\c2ccco2)C(=O)N1c1ccccc1	none
COc1cc(/C=C/C(=O)c2ccc(NS(=O)(=O)c3ccc(C)cc3)cc2)ccc1OC(F)F	none
